# BAZ2B block: inhibitors of human BAZ2B bromodomain. Q9UIF8. AlphaScreen BAZ2B-H3K14Ac peptide displacement. Potency, µM (series often up to 114 µM), without a hit: top-dose activity change, negative = inhibition, hits mostly inhibitors. hit rate 4.4% among 360,000. AID 504333; also: potency is read from the fitted curve at half-maximal effect; % is scaled to controls: 0 for no effect and ±100 for the full control effect; nearly all actives have a fitted effect of over 60% in size
#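 AlphaScreen displacement of biotin-H3(5-23)K14Ac peptide (50 nM final) from BAZ2B (50 nM final) in PBS pH 7.4, 0.01% Tween-20; complex preformed 30 min RT, then compounds (top 110 uM) 30 min RT, beads 20 min dark.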
# JMJD2A Tudor: blocks the human JMJD2A Tudor domain; hit rate 4.4% among 390,000; AID 504339; AlphaScreen JMJD2A-Tudor / H3K4me3 peptide binding; O75164; Potency, µM (titrated, usually from 114 µM), for the others: top-dose activity change, negative = inhibition, hits mostly inhibitors; also: potency is read from the fitted curve at half-maximal effect; % is scaled to controls: 0 for no effect and ±100 for the full control effect; nearly all actives have a fitted effect of over 50% in size
# Six1-Eya2 inh: blocks human Six1 binding to Eya2 | Q15475+O00167 | AlphaScreen GST-Six1/His-Eya2 binding, biochemical; active compounds read low | activity change, % (test concentration not listed) | hit rate 0.56% among 360,000 | AID 651725; in the data active = activity change below about -65%; inconclusive = mostly about -30% to -63%; also: % is scaled to controls: 0 for no effect and ±100 for the full control effect
#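 Homogeneous AlphaScreen proximity assay pairing GST-Six1 with His-tagged Eya2 (added as 5X mix: 250 nM and 500 nM) in 50 mM Tris pH 8.0, 300 mM NaCl, 1 mM TCEP. Glutathione donor and nickel acceptor beads; 1 h, 37 °C, dark.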
# G9a block: G9a (human) methyltransferase inhibition. Potency, µM (titrated, usually from 102 µM), inactives show at the highest dose activity, negative = inhibition, actives largely listed as inhibitors. AID 504332. hit rate 8.8% among 350,000. G9a H3K9 monomethylation, AlphaScreen, 2 h; also: potency is read from the fitted curve at half-maximal effect; % is scaled to controls: 0 for no effect and ±100 for the full control effect; nearly all actives have a fitted effect of over 75% in size
# Target sequence (Q96KQ7 913-1193 limits assumed): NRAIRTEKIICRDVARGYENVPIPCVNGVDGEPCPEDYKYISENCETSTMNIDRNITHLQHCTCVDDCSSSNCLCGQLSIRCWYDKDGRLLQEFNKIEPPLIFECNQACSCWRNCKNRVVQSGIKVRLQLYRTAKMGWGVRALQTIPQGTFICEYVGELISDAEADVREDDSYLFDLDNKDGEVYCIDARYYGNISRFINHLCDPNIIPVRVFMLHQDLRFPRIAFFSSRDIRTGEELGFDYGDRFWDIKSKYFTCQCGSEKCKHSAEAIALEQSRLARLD
#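 Signal arises when biotinylated H3K9 peptide, once monomethylated, bridges streptavidin donor and antibody-captured acceptor beads. Enzyme at 20 nM was preincubated 15 min with test compounds; peptide 500 nM and SAM 20 uM then reacted for 2 h.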
# HP1b chromo inh: HP1-beta chromodomain-methylated histone interaction inhibition; P83916; hit rate 0.56% among 390,000; Potency, µM (series often up to 114 µM), for inactives: at the top dose activity change, negative = inhibition, most hits filed as inhibitors; AlphaScreen HP1-beta / biotin-H3K9me3 peptide binding; also: potency is read from the fitted curve at half-maximal effect; nearly all actives have a fitted effect of over 70% in size
# Target sequence (P83916 whole entry, looked up): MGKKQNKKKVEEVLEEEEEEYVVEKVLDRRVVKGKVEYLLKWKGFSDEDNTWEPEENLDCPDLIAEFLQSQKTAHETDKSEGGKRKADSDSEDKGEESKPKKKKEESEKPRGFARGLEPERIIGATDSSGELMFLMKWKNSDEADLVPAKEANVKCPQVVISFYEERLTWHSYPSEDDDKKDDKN
#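 Compound inhibition of the preformed complex between 50 nM HP1-beta and 50 nM biotinylated H3K9me3 peptide was read by AlphaScreen. Buffer was PBS pH 7.4 with 0.01% Tween-20. Incubations ran 30 min at room temperature, with 10 ug/mL donor/acceptor beads.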
# CtBP-E1A blk: blocks the CtBP interaction with E1A; hit rate 0.49% among 340,000; AlphaScreen GST-E1A/His-CtBP binding, 1536-well; active compounds read low; activity change, % (test concentration not listed); in the data active = activity change below about -65%; inconclusive = mostly about -30% to -63%; also: % is scaled to controls: 0 for no effect and ±100 for the full control effect
#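 GST-E1A and His-tagged CtBP (125 nM each as 5X stock) were preincubated with pin-transferred compound for 2 h at 37 °C in the dark, then glutathione donor and nickel acceptor beads were added for 1 h before AlphaScreen reading.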
# An asterisk follows results filed as active; u = inconclusive; x = no result shown; ! = repeats disagree; [ ] = remark or other dose. Compounds with a hit are over-represented: about 10% of the library has one in this group of screens. Unless noted, calls follow the shape of the dose curve; as a rule, active = well fitted inhibition curve with a large enough effect; inconclusive = small, poorly fitted or top-dose-only effect; inactive = no such curve, though single readings can be large or run the other way.
SMILES,BAZ2B block,JMJD2A Tudor,Six1-Eya2 inh,G9a block,HP1b chromo inh,CtBP-E1A blk
CC(C)c1ccc(NC(=O)C(c2ccccc2)N(Cc2ccco2)C(=O)CC2NC(=O)NC2=O)cc1 (configuration not stated),u,-34.4%,-3.2,14.1µM*,-8.0%,-1.7
COc1cccc(NC(=O)C(Cc2ccccc2)n2cccc2)c1 (configuration not stated),u,-12.0%,-13.9,-25.2%,10.5%,-1.8
COC(=O)CSc1nnc(-c2cccc(NC(=O)c3ccc(C)cc3)c2)n1C,8.0%,-21.9%,-5.3,-47.2%,21.0%,-5.4
COc1ccc(CNC(=O)Cc2coc3ccc(C)cc23)cc1,2.0%,u,x,-10.3%[59 µM],5.7%,x
CC(C)(O)[C@H](O)COc1c2occc2cc2ccc(=O)oc12,-5.5%,-22.2%,10.1,1.41µM*,-0.8%,3.9
Cc1ccc(N=Cc2cccc(O)c2O)c(C)c1,-31.8%,35.5µM*,x,u,15.8µM*,x
Clc1ccc(-n2cccc2CN2CCc3c([nH]c4ccccc34)C2c2ccccn2)nc1 (configuration not stated),25.1µM*,35.5µM*,-0.8,17.8µM*,-10.1%,-25.3
C=Cc1ccc(Cn2c(C)c(C(=O)NCc3ccc4c(c3)OCCO4)sc2=O)cc1,x,x,-9.5,x,x,-3.7
Cc1ccc(-n2nc(C)c3c(C)c(CCC(=O)Nc4ccc(CN5CCCC5)cc4)c(C)nc32)cc1,-26.1%,u,-10.2,50.1µM*,3.4%,u
Cc1ccc(CNC(=O)C2CCCN(c3nc4ccccc4n4cccc34)C2)cc1 (configuration not stated),-18.0%,-2.0%,x,-11.0%[59 µM],27.0%,x
CCC(C)(C)n1nnnc1C(c1ccc(OC)c(OC)c1)N1CCN(c2ccccc2)CC1 (configuration not stated),-10.9%,-18.5%,-4.7,-3.7%[12.7 µM],4.8%,-0.9
COc1cc(C(=O)Nc2ccc(Nc3ccccc3)cc2)cc(OC)c1OC,u,u,-23.7,50.1µM*,-21.1%,-2.3
COc1ccc(CN2CCN(C)CC2)cc1OCc1ccccc1,-8.0%,-19.6%,4.2,u,36.2%,6.8
CCOC(=O)C1=C(O)C(=O)C(C(=O)OCC)C1 (configuration not stated),x,10µM*,-1.8,x,u,3.2
O=C(CSc1ncn[nH]1)c1ccco1,0.0%,-4.6%[11.4 µM],4.1,5.62µM*,u,1.4
CC(=O)c1ccc2c(c1)C1C=CCC1C(c1ccncc1)N2 (configuration not stated),50.1µM*,u,-21.6,u,-8.5%,-22.8
COCCN=c1scc(-c2ccco2)n1/N=C/c1ccc(O)c(O)c1O,7.94µM*,31.6µM*,-83.8*,10µM*,7.94µM*,-78.7*
COc1ccc(OC)c(NC(=O)CN(c2ccccc2OC)S(=O)(=O)c2ccc(C)cc2)c1,-17.9%,-13.8%,x,u,18.7%,x
Cc1cc(/C=C2\SC(=S)NC2=O)c(C)n1-c1ccccc1,u,14.1µM*,-18.1,44.7µM*,-20.4%,-23.2
COc1ccc(N2CCN(CCCNC(=O)c3cc(Nc4ccccc4OC)nc4ccccc34)CC2)cc1,10µM*,35.5µM*,x,10µM*,u,x
CCN(Cc1cc(=O)n2cc(Cl)c(C)c(Cl)c2n1)Cc1nc2ccccc2c(=O)[nH]1,x,-14.2%[57.1 µM],-8.6,50.1µM*,-4.5%,-2.1
Cc1ccc(C(=O)Nc2ccccc2C(=O)O)cc1S(=O)(=O)Nc1ccccc1,1.4%,-5.1%,-2.2,-7.3%[59 µM],27.1%,x
CCC(C)[C@H](N)C(=O)NC[C@H]1CC[C@H](C(=O)N[C@@H](Cc2ccccc2)C(=O)O)CC1 (some centres not stated),5.6%,3.0%,2.2,0.5%,26.4%,-2.4
CCOc1ccc(S(=O)(=O)/N=C(\N)c2ccccc2)cc1,-14.0%,-10.0%,-3.5,35.5µM*,0.5%,-4.8
Oc1ccccc1C=NN=C1c2ccccc2-c2ccccc21,x,15.8µM*,u,x,44.7µM*,-7.5
SMILES,BAZ2B block,JMJD2A Tudor,Six1-Eya2 inh,G9a block,HP1b chromo inh,CtBP-E1A blk
CSc1nc2nc3c(cn2n1)C(=O)CC(c1ccccc1)C3 (configuration not stated),4.6%,-9.5%,1.8,19.8%[12.7 µM],18.8%,2.1
COCCNC(=O)C1(C)CCN(C(=O)c2ccc3c(c2)C(C)(C)CCC3(C)C)C1 (configuration not stated),x,x,1.2,x,x,6.3
Cc1cc(C)c(OCCN2CCCC2)c(Cl)c1,-32.0%,-100.4%,2.3,44.7µM*,-22.2%,x
CC(=O)Nc1ccc(S(=O)(=O)N2CCN(Cc3ccccc3[N+](=O)[O-])CC2)cc1,-32.3%,-28.5%,-3.6,u,11.5%,-6.2
Cc1cccc(NC(=S)NC(=O)c2ccco2)c1C,-25.2%,-1.1%,-3.5,u,29.7%,-0.8
CC[C@@]12CCCN3CCc4c(n(c5ccccc45)[C@](O)(C(=O)OC)C1)C32 (some centres not stated),x,x,x,-25.5%[2.33 µM],x,x
COc1cc(C(C)=O)ccc1OCC(O)CN1CCN(c2ccccn2)CC1 (configuration not stated),-6.0%,-22.7%,1.9,19.6%[59 µM],24.9%,5.7
COc1ccc(CNC(=O)CNC(C)c2ccc(F)cc2)cc1 (configuration not stated),56.2µM*,20µM*,19.9,13.5%,44.7µM*,1.3
O=C(O)CNS(=O)(=O)c1cccc2nsnc12,-27.2%,14.1µM*,5.3,3.0%[12.7 µM],10.3%,-1.9
CC(=O)c1c(C)[nH]c(C(=O)OCC(=O)Nc2cccc(S(=O)(=O)N3CCCC3)c2)c1C,56.2µM*,-22.1%,-26.4,-1.2%,6.7%,-8.0
CCn1c(CCCOc2ccc(Cl)cc2Cl)n[nH]c1=S,-30.4%,-22.6%,1.7,u,34.3%,16.3
N#Cc1ccc(S(=O)(=O)NC2CC2)cc1,u,-7.0%,25.7,7.94µM*,31.5%,28.8
COc1ccc(-c2cnc(SCC(=O)Nc3cc(C)on3)n2Cc2ccco2)cc1,44.7µM*,50.1µM*,-17.8,u,u,-11.3
COc1c(F)cccc1C1=CC(=O)C[C@H](c2ccc(F)cc2)C1,x,x,9.7,x,x,1.9
COc1ccccc1NC(=O)C1=C(C)NC(SCC(=O)Nc2ccc(C(=O)O)cc2)=C(C#N)C1c1cccs1 (configuration not stated),-20.1%,-13.7%,-8.4,u,32.7%,-8.1
NCCNC(=O)c1ccc(Cl)cc1,x,x,x,51.3%[12.7 µM],x,x
O=S(=O)(c1ccc2c(c1)OCCO2)N1CCN(S(=O)(=O)c2ccc(Br)cc2F)CC1,x,-15.8%,x,x,x,x
Cc1ccccc1NC(=O)Cc1nc(-c2c[nH]c(C(=O)N3CCCC3)c2)cs1,-37.0%,-30.4%,-13.2,u,11.6%,-6.3
Nc1c(C(=O)NCc2ccccc2)nnn1Cc1cccc(Br)c1,-5.2%,-18.2%,x,4.2%[59 µM],16.6%,x

# Screens (PubChem BioAssay)
